Screening data: PubChem BioAssay, National Center for Advancing Translational Sciences (NCATS)
HT1080-NT tox – kills 2HG-producing HT-1080-NT fibrosarcoma cells; HT-1080-NT fibrosarcoma viability, CellTiter-Glo ATP luminescence, 48 h; Potency, µM (highest dose often 46.1 µM), inactives show at the top dose activity, negative = less viability, actives largely listed as cytotoxic; hit rate 1.6% among 360,000; AID 686970;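 note: NT is the 2HG producing partner of a matched IDH1 knockdown line; potency is the fitted concentration of half-maximal effect; 0% = DMSO-treated cells and -100% = media-only wells without cells; nearly all actives have a fitted effect of over 55% in size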
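Luminescent CellTiter-Glo readout after 48 hours of compound exposure at 37 degrees C defined viability of HT-1080-NT cells. Activity was normalized to DMSO wells and cell-free media wells; concentration-response curves were fitted and assigned curve classes.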
HT1080 IDH1KD tx – kills HT-1080 cells with IDH1 knockdown; HT-1080 IDH1 knockdown viability, ATP luminescence, 48 h; Potency, µM (doses to about 46.1 µM), for inactives: at the top dose activity, negative = toxicity, usual class: cytotoxic; hit rate 2% among 360,000; AID 686971;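 note: potency is the fitted concentration of half-maximal effect; 0% = DMSO wells and -100% = cell-free medium wells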
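% activity derives from luminescence (CellTiter-Glo), normalised to DMSO and no-cell wells. HT-1080-IDH1KD cells, 750/well, had 48 h compound exposure at 37 °C.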
TDP1 cell noCPT – qHTS for Inhibitors of human tyrosyl-DNA phosphodiesterase 1 (TDP1): qHTS in cells in absence of CPT; DT40 Tdp1-/- hTDP1 cells, no CPT, ATP luminescence, 48 h; Potency, µM (top dose mostly 46.2 µM), without a hit: at the top dose activity change, negative = growth inhibition, actives largely listed as inhibitors; hit rate 15% among 420,000; note: potency is the fitted concentration of half-maximal effect; nearly all actives have a fitted effect of over 55% in size
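A cellular qHTS used chicken DT40 cells lacking endogenous Tdp1 but carrying stably transfected human TDP1. Compounds were applied without camptothecin, and cell growth kinetics were judged by ATP-dependent luminescence after ≥48 hr.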
DT40 TDP1 CPT – growth inhibition of DT40 Tdp1-/-;hTDP1 cells with camptothecin (screen for TDP1 inhibitors). chicken DT40 Tdp1-/-;hTDP1 cells + 20 nM CPT, ATP luminescence, 48 h. Potency, µM (series often up to 46.2 µM), for inactives: at the highest dose activity change, negative = growth inhibition, usual class: inhibitors. hit rate 12% among 420,000; note: potency is the fitted concentration of half-maximal effect; nearly all actives have a fitted effect of over 55% in size
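Chicken DT40 Tdp1-/- cells stably complemented with human TDP1 were seeded at 400 cells/well in medium containing 20 nM camptothecin, exposed to pin-transferred compounds, and grown at 37 °C for at least 48 hr. Viability was read as ATP luminescence.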
IL1B secr inh – blocks inflammasome-driven IL-1 beta release; THP-1 LPS/ATP IL-1B secretion, AlphaLISA, 16 h; hits give low values; activity change, % at 57.5 µM; hit rate 4.7% among 360,000; in the data active = activity change below about -50%; inconclusive = mostly about -30% to -49%
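THP-1 cells pretreated 1 hr with compounds (up to 57.5 uM final), then stimulated with LPS (250 ng/mL final) plus ATP (1.25 mM final); secreted IL-1B measured by AlphaLISA after 16 hr, decreased signal indicating inhibition.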
Active calls of the source: *; ? = inconclusive; . = no result shown; ! = not active in a repeat; [ ] = dose if it differs, or a comment. Sampled rows, rich in hits. Any-hit rate of the full collection: about 19%. Unless noted, calls come from the whole dose curve; as a rule, active = well fitted curve in the direction sought with a large enough effect; inconclusive = small, poorly fitted or top-dose-only effect, or another doubt; inactive = no such curve, though single readings can be large; an effect the other way counts as inactive or inconclusive. Unless noted, % is set by controls: 0 for no effect and ±100 for the full control effect.

SMILES | HT1080-NT tox | HT1080 IDH1KD tx | TDP1 cell noCPT | DT40 TDP1 CPT | IL1B secr inh
Cn1c2ccccc2c(=O)c2c(=O)n(C3CCCCC3)c(-c3ccco3)nc21 | -1% | -1% | ? | 23µM* | 5
CC1=C(C(=O)N2CCCC(N3CCN(c4cccc(C(F)(F)F)c4)CC3)C2)OCCO1 (stereo unspecified) | 0% | 3% | ? | ? | 1
C=CCC[C@@H](CCCCC)OC(=O)/C=C/[C@H](O)[C@@H](O)C[C@H](O)CC=C | ? | -27% | ? | ? | -55*
O=C(NCc1ccccn1)c1ccccc1OCc1ccccc1Cl | -2% | 1% | ? | ? | 13
C=CCC[C@@H](Cc1ccc(F)cc1)C(=O)OCCNC(=O)[C@@H](CC=C)CC(=O)N[C@H](CO)Cc1ccccc1 | -13% | -4% | ? | 21µM* | 2
O=C(Cc1ccccc1)Nc1ccccc1Sc1ccccc1 | 0% | -20% | 1% | -6% | 9
CCc1cccc(OCC(=O)Nc2ccc(S(=O)(=O)Nc3cc(C)nc(C)n3)cc2)c1 | . | . | -27% | -11% | .
CCN(CC(=O)Nc1ccccc1C(F)(F)F)C(=O)c1ccccc1Cc1ccccc1 | -6% | -11% | 21µM* | ? | -26
C=C[C@]1(C)C[C@@H](OC(=O)CSCCN(CC)CC)[C@]2(C)[C@H](C)CC[C@]3(CCC(=O)[C@H]32)[C@@H](C)[C@@H]1O | . | . | 3µM* | 7.5µM* | .
O=C(Nc1cc(Cl)ccc1Cl)C1CC(=O)N(c2ccccc2)C1 (stereo unspecified) | -19% | -10% | -7% | -4% | -9
CC(=O)Nc1cc(-c2nn3c(C)nnc3s2)ccc1C | 8% | 12% | 0% | 10% | 13
CCc1nn(CCCC(=O)N2CCN(c3cc(Cl)ccc3C)CC2)c(=O)c2cc3occc3n12 | . | . | 23µM* | ? | .
O=C(CSc1ccc(-c2cccs2)nn1)Nc1ccccc1 | -12% | -6% | 21µM* | 13µM*! | -15
COCCNc1nc(Oc2cccc(NC(C)=O)c2)c2sc(-c3ccccc3)cc2n1 | -5% | 0% | ? | ? | -22
O=C(CCNS(=O)(=O)c1ccccc1)NCCCSc1ccccc1 | -2% | 5% | 18µM* | 7.3µM* | 13
COc1ccc(C(=O)/C=C/NCc2ccc(F)cc2)cc1OC | -21% | -29% | ? | -3% | .
COc1ccc(-c2cc(C)no2)cc1S(=O)(=O)N1CCN(C(=O)c2ccco2)CC1 | -5% | -9% | -3% | -13% | -6
CCOc1ccc(N(C(C)C(=O)Nc2cccnc2)S(C)(=O)=O)cc1 (stereo unspecified) | 6% | 4% | 20% | 11% | 46
OC(c1cccc(Cl)c1)c1nc(-c2cccc3cccnc23)cs1 (stereo unspecified) | 18% | 2% | -27% | ? | -2
C[C@@H]1COC(=O)[C@H](CC(=O)OC(C)(C)C)C/C=C\C[C@@H](CC(=O)N[C@H](CO)Cc2ccccc2)C(=O)N1 | 5% | 3% | -3% | -2% | 22
C#Cc1ccc([C@H]2C=C(C(=O)Nc3ccccc3)O[C@@H](OCc3ccc(CO)cc3)C2)cc1 | ? | -15% | ? | ? | -57*
CCCOc1ccc(C(=O)CCN2CCN(C(=O)OCC)CC2)cc1 | ? | ? | 5.2µM* | 2.3µM* | 0
N#Cc1cccc(NC(=O)N2CC3(CCN(C(=O)c4cc(C(F)(F)F)cc(C(F)(F)F)c4)CC3)C2)c1 | . | . | -21% | -3% | .
CCOC(=O)N1CCN(C(=S)NC(=O)/C=C/c2ccc(C)cc2)CC1 | 17% | 13% | 0% | -17% | -18
O=C(Nc1ccc(C2=NCCN2)cc1)c1ccc(C(=O)Nc2ccc(C3=NCCN3)cc2)c(Cl)c1 | -8% | 1% | 5.2µM* | 7.3µM* | 7
SMILES | HT1080-NT tox | HT1080 IDH1KD tx | TDP1 cell noCPT | DT40 TDP1 CPT | IL1B secr inh
CCOc1cc2[nH]c(=O)n(Cc3ccc(C(=O)N4CCN(c5ccccc5)CC4)cc3)c(=O)c2cc1OCC | . | . | 5.8µM* | 12µM* | .
CC(=O)CC1(OC(C)=O)C(=O)N(C)c2ccccc21 (stereo unspecified) | -22% | ? | 2.9µM* | 3.7µM* | ?
Cc1cccc(C)c1NC(=O)C(c1ccccc1)N1CCOCC1 (stereo unspecified) | 20% | 11% | -13% | -9% | -23
CSc1nc(N(C)C)nc(N(C)C#N)n1 | -17% | -1% | -16% | 1% | -28
COC(=O)c1ccc(N=C2S/C(=C\c3cc(C)n(-c4cccnc4)c3C)C(=O)N2C)cc1 | -6% | 0% | 18µM* | ? | ?
CC1Cc2cc(S(=O)(=O)NCCC(=O)NCc3ccc(F)cc3)ccc2N1C(=O)C1CC1 (stereo unspecified) | 3% | -11% | ? | ? | -16
COc1ccc(CNC(=O)CN(C(=O)CCC(=O)Nc2ccccn2)c2cccc(C)c2C)cc1 | 0% | -2% | ? | -26% | 0
C/C(=N\NC(=O)c1ccc(-c2ccccc2)cc1)c1cccc(N)c1 | -17% | -13% | -9% | 13% | 0
CCC(C)[C@@H](N)C(=O)N/N=C/c1cccc2nccnc12 (stereo partly specified) | 1% | 0% | ? | -3% | 10
O=C(Cn1c(SCc2ccccc2F)nc2ccncc21)Nc1ccccc1C(F)(F)F | . | . | -19% | ? | .
CC(C)(C)OC(=O)N1CCC(c2c(C(=O)N3CCC(c4ccccc4)C3)cnn2-c2cccc(Cl)c2)CC1 (stereo unspecified) | . | . | 15µM* | 18µM* | .
CCN1CCN(C(=O)C2CCN(S(=O)(=O)c3ccc(Br)cc3)CC2)CC1 | -1% | -2% | ? | 2% | -5
CC(=O)C[C@H]1c2cc(F)cc(F)c2S(=O)(=O)N1C1CCN(Cc2ccccc2)CC1 | . | . | 4µM* | 5.6µM* | .
COC(=O)N1C(=O)[C@](CC(C)C)(c2ccccc2)N1C(=O)OC | 5% | -4% | 16µM* | 21µM* | .
CNC(=O)C1CCN(S(=O)(=O)c2c(C)noc2/C=C/c2ccc(OC)cc2)CC1 | 0% | 10% | -25% | -7% | -20
O=C(CCC1N=C2c3ccccc3N=C(SCc3ccc(Cl)cc3)N2C1=O)NCCc1ccccc1 (stereo unspecified) | . | . | ? | 18µM* | .
O=C(Nc1ccc(-c2csc(Nc3cccc(C(F)(F)F)c3)n2)cc1)c1ccccc1 | -23% | -12% | 9.2µM* | 4.6µM* | 89
CCOC(=O)C1(Cc2ccccc2)CCN(Cc2csc(C(C)=O)c2)CC1 | -6% | -14% | ? | -24% | -61*
O=C(NCCCCc1ccccc1)Nc1cccc(F)c1 | ? | ? | 23µM* | ? | -99*
O=C(CCCl)N1CCN(c2nc(-c3ccccc3)cs2)CC1 | 11% | 0% | 16µM* | ? | 0
O=C1C2C3CCC(C3NCc3ccccc3)C2C(=O)N1Cc1ccccc1 (stereo unspecified) | 8% | 1% | ? | -18% | -21
Cc1nc(NC(=O)/C=C/c2ccccc2)sc1C(=O)Nc1ccc(Cl)cc1 | ? | ? | ? | ? | -10
C=CCSc1nc(C)cc(C(=O)OCC)c1C#N | 11% | 4% | -1% | 14% | -8
